According to PubChem BioAssay (EPA / NIEHS):
Records with an inconclusive call do not appear. The source made the active and inactive calls. Rule for the calls, unless noted: active = hit-call score of the fitted dose curve at least 0.9, where 1 is the maximum; inactive = score below 0.9.

Tests used:
[1] = BSK_BT_Bcell_Proliferation: Viability Assessment in the BioMAP Diversity Plus: BT Assay for B cell Proliferation (AID 2284227); conditions: primary human B cells with PBMC
Procedure, shortened: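 Human B cells co-cultured with PBMC were dosed with test chemicals and relative cell number was quantified by SRB staining at 72 h. Cells were fixed in 10% TCA, stained with 0.1% SRB and read at 560 nm. Activity was fitted in the positive direction against DMSO.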

[2] = read-out: Interleukin 6 (IL6), IL6 (gene 3569); assay: BSK_BT_xIL6: BioMAP Diversity Plus: BT Assay for Interleukin 6 (IL6) Biomarker Activity (AID 2284228); conditions: primary human B cells with PBMC
Procedure, shortened: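 Secreted IL-6 in the primary human B cell plus PBMC system, measured by Luminex at 24 h post-chemical, DMSO as baseline. Alamar Blue viability: 75,000 cells/well, chemical 1 h before SEB/TSST-1 (20 ng/mL each), 90 h, then 6 h dye.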

[3] = read-out: Interleukin 17A (IL17A), IL17A (gene 3605); assay: BSK_BT_xIL17A: BioMAP Diversity Plus: BT Assay for Interleukin 17A (IL17A) Biomarker Activity (AID 2284229); conditions: primary human B cells with PBMC
Procedure, shortened: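 Luminex xMAP quantification of secreted IL-17A after 24 h chemical exposure of a primary human B cell/PBMC co-culture. Signal increases fitted relative to DMSO negative control.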

[4] = read-out: Tumor necrosis factor (Homo sapiens) (UniProt P01375); assay: BSK_BT_xTNFa: BioMAP Diversity Plus: BT Assay for Tumor necrosis factor alpha (TNF-alpha) Biomarker Activity (AID 2284230); conditions: primary human B cells with PBMC
Procedure, shortened: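 B cells with PBMC in co-culture, dosed and sampled at 24 h; secreted TNF-alpha measured by Luminex xMAP bead assay. Activity fitted in the gain direction against DMSO as negative control and baseline.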

[5] = read-out: Vascular cell adhesion molecule 1 (VCAM1), VCAM1 (gene 7412); assay: BSK_MyoF_VCAM1: BioMAP Diversity Plus: MyoF Assay for Vascular cell adhesion molecule 1 (VCAM1) Biomarker Activity (AID 2284231); conditions: primary human lung fibroblasts
Procedure, shortened: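 ELISA readout of VCAM-1 on human lung fibroblast cultures 24 hours after dosing, analyzed for signal gain relative to DMSO. Overt cytotoxicity was checked by sulforhodamine B total-protein staining in parallel cultures.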

[6] = read-out: Collagen I, COL1A1 (gene 1277); assay: BSK_MyoF_CollagenI: BioMAP Diversity Plus: MyoF Assay for Collagen I Biomarker Activity (AID 2284238); conditions: primary human lung fibroblasts
Procedure, shortened: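 Collagen I levels measured by ELISA on human lung fibroblast cultures 24 h post-dosing, with curve fitting in the positive direction relative to DMSO; SRB staining of parallel wells marked cytotoxicity.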

[7] = read-out: Collagen III, COL3A1 (gene 1281); assay: BSK_MyoF_CollagenIII: BioMAP Diversity Plus: MyoF Assay for Collagen III Biomarker Activity (AID 2284239); conditions: primary human lung fibroblasts
Procedure, shortened: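 Collagen III biomarker quantified by ELISA in human lung fibroblast cultures 24 h after dosing. Activity fitted in the positive direction against DMSO as baseline.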

[8] = read-out: Interleukin 17F (IL17F), IL17F (gene 112744); assay: BSK_BT_xIL17F: BioMAP Diversity Plus: BT Assay for Interleukin 17F (IL17F) Biomarker Activity (AID 2284243); conditions: primary human B cells with PBMC
Procedure, shortened: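 Human B cells co-cultured with PBMC; secreted IL-17F quantified by LumineX xMAP 24 hours after chemical dosing. Activity fitted in the positive direction against DMSO negative control as baseline.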

[9] = read-out: Actin alpha 1 (ACTA1), ACTA1 (gene 58); assay: BSK_MyoF_ACTA1: BioMAP Diversity Plus: MyoF Assay for Actin alpha 1 (ACTA1) Biomarker Activity (AID 2284244); conditions: primary human lung fibroblasts
Procedure, shortened: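 Cells were exposed to chemical for 24 h before a-SMA levels were quantified by ELISA in human lung fibroblasts. Increases were fitted against DMSO as negative control; parallel SRB staining (0.1% after 10% TCA fixation, 560 nm) assessed cytotoxicity.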

[10] = read-out: Interleukin 2 (IL2), IL2 (gene 3558); assay: BSK_BT_xIL2: BioMAP Diversity Plus: BT Assay for Interleukin 2 (IL2) Biomarker Activity (AID 2284245); conditions: primary human B cells with PBMC
Procedure, shortened: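 The BT system combines human B cells with peripheral blood mononuclear cells. Twenty-four hours after chemical dosing, secreted IL-2 was measured with xMAP bead technology, and responses were analyzed as increases over DMSO controls.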

[11] = read-out: Basic fibroblast growth factor (bFGF), FGF2 (gene 2247); assay: BSK_MyoF_bFGF: BioMAP Diversity Plus: MyoF Assay for Basic fibroblast growth factor (bFGF) Biomarker Activity (AID 2284246); conditions: primary human lung fibroblasts
Procedure, shortened: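 Chemicals are added to human lung fibroblast cultures and incubated 24 h. bFGF is then measured by ELISA, while parallel cultures receive SRB staining for total protein as a cytotoxicity check. Data are fitted upward against DMSO.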

[12] = read-out: Collagen IV, COL4A1 (gene 1282); assay: BSK_MyoF_CollagenIV: BioMAP Diversity Plus: MyoF Assay for Collagen IV Biomarker Activity (AID 2284247); conditions: primary human lung fibroblasts
Procedure, shortened: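 Human lung fibroblast system, 24 h chemical exposure. Endpoint: Collagen IV by ELISA, upward fit vs DMSO.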

[13] = UKN2_HCS_IMR90_cell_viability: Viability Assessment in the University of Konstanz (UKN) Leist Lab Neural Crest Cell Migration Assay in human induced IMR90 Pluripotent Stem Cells (UKN2) (AID 2284233);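 note: cells exposed to compound for 24 h after a 24 h migration phase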
Procedure, shortened: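 Viability read as calcein-AM fluorescence by high-content imaging, Hoechst co-stain, 30 min. Human iPSC (IMR90) neural crest cells had migrated 24 h into stopper-defined gaps before 24 h chemical exposure. Fitted bidirectionally relative to DMSO.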

[14] = CCTE_Mundy_HCI_Cortical_NOG_NeuronCount: CCTE's Neurite Outgrowth Assay in rat cortical cells for Neuron Count, Mundy Lab (AID 2284236; active = hit-call score of the fitted dose curve at least 0.9, where 1 is the maximum;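 note: neurons counted by imaging betaIII-tubulin and Hoechst stained cortical cells; cells exposed to compound for about 48 hours before fixation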)
Procedure, shortened: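 Read-out: neuron number by high-content imaging of betaIII-tubulin (Alexa Fluor-488) and Hoechst-labelled rat primary cortical cells.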

[15] = CCTE_Mundy_HCI_Cortical_NOG_BPCount: CCTE's Neurite Outgrowth Assay in rat cortical cells for Branch Point Count, Mundy Lab (AID 2284237);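 for AC50: branch points counted about two days after chemical exposure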
Procedure, shortened: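 Measured 50.33 h after dosing, this morphology endpoint uses rat primary cortical cultures labelled for betaIII-tubulin. Branch points are quantified by high-content imaging, with DMSO as negative control and baseline.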

[16] = CCTE_Mundy_HCI_hNP1_Casp3_7: CCTE's Caspase-Glo 3/7 Assay in human neuroprogenitor cells for Apoptosis, Mundy Lab (AID 2284240)
Procedure, shortened: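 Luminescent caspase-3/7 readout, 26.5 h post-dose, in human neural progenitor cells from WA09 embryonic stem cells. Cells grew 40–44 h at 37 °C, 5% CO2 before chemical addition. Activity analysed as signal increase over DMSO baseline.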

[17] = CCTE_Mundy_HCI_hNP1_CellTiter: CCTE's Cell Titer-Glo 2 Assay in human neuroprogenitor cells for Viability, Mundy Lab (AID 2284241; active = hit-call score of the fitted dose curve at least 0.9, where 1 is the maximum;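 for AC50: a hit is a drop in ATP luminescence versus DMSO meaning reduced viability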)
Procedure, shortened: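 Viability read as luminescent ATP content (CellTiter-Glo, 30 min room temperature) twenty-four hours after dosing, relative to DMSO. Cells: WA09-derived hNP1 neuroprogenitors on poly-L-ornithine/laminin, plated 40 to 44 hours before chemical.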

[18] = CCTE_Mundy_HCI_Cortical_Synap_Neur_Matur_NeuronCount: CCTE's Synaptogenesis and Neurite Maturation Assay in rat cortical cells for Neuron Count, Mundy Lab (AID 2284242; active = hit-call score of the fitted dose curve at least 0.9, where 1 is the maximum;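 for AC50: neuron number from Hoechst nuclei and MAP2 staining by high-content imaging; hits reduce neuron count versus DMSO baseline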)
Procedure, shortened: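 Cortical cells from rat are plated, treated with AraC at DIV 5, and exposed to test chemicals with a media change at DIV 7. At DIV 12 they are fixed and immunostained (MAP2, synaptophysin), and imaged neuron counts are compared against DMSO controls.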

[19] = TAMU_HCS_1.5hr_SingleDonor1434_Cytotoxicity: Cytotoxicity Assessment using High-content Screening (HCS) Fluorescent Imaging for the Texas A&M University (TAMU) 1.5-hr Human Induced Pluripotent Stem Cell (iPSC)-derived Cardiotoxicity Assay (AID 2284234; active = hit-call score of the fitted dose curve at least 0.9, where 1 is the maximum)
Procedure, shortened: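 Nuclear counts from Hoechst 33342 imaging define cytotoxicity here, with EC10 (10% cell-count loss relative to DMSO) as point of departure. iPSC cardiomyocytes received 0.2-100 uM test chemical in 0.5% DMSO for 1.5 h at 37 C.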

[20] = TAMU_PeakParms_SingleDonor1434_QT: Texas A&M University (TAMU) 1.5-hr Human Induced Pluripotent Stem Cell (iPSC)-derived Cardiomyocytes Calcium (Ca+2) Flux Assay for Cardiotoxicity: QT (decay-rise ratio) (AID 2284235; active = hit-call score of the fitted dose curve at least 0.9, where 1 is the maximum)
Procedure, shortened: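 Decay/rise ratio of calcium-flux fluorescence scored after 90 min exposure (37C) of donor 1434 iPSC cardiomyocytes to 0.2–100 uM (0.5% DMSO). Beat-cessation and severe-notch points removed; POD is EC05, a 5% rise over DMSO.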

Measured: AC50

Sequence of Tumor necrosis factor (Homo sapiens) (P01375 whole entry, looked up): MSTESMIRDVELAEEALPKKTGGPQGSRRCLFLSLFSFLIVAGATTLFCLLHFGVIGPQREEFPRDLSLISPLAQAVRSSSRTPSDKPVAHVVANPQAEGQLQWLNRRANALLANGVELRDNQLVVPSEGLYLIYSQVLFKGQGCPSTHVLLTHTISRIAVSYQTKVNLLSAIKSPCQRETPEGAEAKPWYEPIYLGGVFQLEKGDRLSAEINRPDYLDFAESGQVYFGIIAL

CC(Cl)CN(C)C (stereo unspecified)
active: [5] 20 µM
not listed: [13] | [14] | [15] | [16] | [17] | [18] | [19] | [20]
inactive: all other assays above

Cc1c([N+](=O)[O-])cc2c(c1[N+](=O)[O-])C(C)(C)CC2(C)C
inactive: [2] | [3] | [6] | [7] | [9] | [11]
active: [1] 20 µM | [4] 29.5 µM | [5] 6.96 µM | [8] 20 µM | [10] 20 µM | [12] 5.8 µM

O=c1ssc(Cl)c1Cl
active: [1] 6.31 µM | [2] 6.42 µM | [3] 4.51 µM | [4] 8.17 µM | [5] 6.69 µM | [6] 7.5 µM | [7] 9.69 µM | [8] 6.3 µM | [9] 6.24 µM | [10] 6.44 µM | [11] 11.4 µM | [12] 7.41 µM

OCC(F)(F)OC(F)(F)C(F)(F)OC(F)(F)CO
not listed: [13] | [14] | [15] | [16] | [17] | [18] | [19] | [20]
inactive: all other assays above

CO/N=C(/C(=O)OC)c1ccccc1COc1ccccc1C
active: [13] 9.92 µM | [14] 13.4 µM | [15] 14.2 µM | [16] 33.2 µM | [17] 82.5 µM | [18] 2.98 µM

CC(O)C(F)(F)C(F)(F)F (stereo unspecified)
not listed: [13] | [14] | [15] | [16] | [17] | [18] | [19] | [20]
inactive: all other assays above

ClC(Cl)=C(c1ccc(Cl)cc1)c1ccccc1Cl
active: [1] 34.4 µM | [2] 30 µM | [3] 27.3 µM | [4] 31.1 µM | [5] 5.1 µM | [6] 4.93 µM | [7] 7.34 µM | [8] 32.2 µM | [9] 5.45 µM | [10] 31.4 µM | [11] 9.45 µM | [12] 9.38 µM

N#Cc1cc([N+](=O)[O-])ccc1N
not listed: [13] | [14] | [15] | [16] | [17] | [18] | [19] | [20]
inactive: all other assays above

COP(=O)(O)OC
not listed: [13] | [14] | [15] | [16] | [17] | [18] | [19] | [20]
inactive: all other assays above

CCOP(=S)(OCC)SCSCC
inactive: [13] | [14] | [15] | [16] | [17]
active: [18] 78.4 µM

N#Cc1c(-c2ccc(Cl)cc2)[nH]c(C(F)(F)F)c1Br
inactive: [11] | [12]
active: [1] 2.37 µM | [2] 0.556 µM | [3] 1.14 µM | [4] 10.8 µM | [5] 0.71 µM | [6] 0.899 µM | [7] 0.63 µM | [8] 1.63 µM | [9] 0.329 µM | [10] 10.1 µM

COC(=O)C(F)(F)C(F)(F)OC(F)(C(F)(F)F)C(F)(F)OC(F)=C(F)F (stereo unspecified)
not listed: [13] | [14] | [15] | [16] | [17] | [18] | [19] | [20]
inactive: all other assays above

c1cc2c3c(cccc3c1)CC2
inactive: [19] | [20]

c1ccc2c(c1)sc1ccccc12
not listed: [13] | [14] | [15] | [16] | [17] | [18] | [19] | [20]
inactive: all other assays above

CCC1(c2ccccc2)C(=O)N=C(O)NC1=O (stereo unspecified)
inactive: [15] | [16] | [17] | [18]

O=P1(N(CCCl)CCCl)NCCCO1 (stereo unspecified)
inactive: [14] | [15] | [16] | [17]

COP(N)(=S)OC
not listed: [13] | [14] | [15] | [16] | [17] | [18] | [19] | [20]
inactive: all other assays above
